# Source: PubChem BioAssay
# Pf growth 48h = P. falciparum growth inhibition at 48 hours (one generation). Potency, µM (doses to about 28.7 µM), for the others: at the highest dose activity change, negative = inhibition, most hits filed as inhibitors. hit rate 5.9% among 310,000. P. falciparum luciferase growth in erythrocytes, 48 h; also: potency is read from the fitted curve at half-maximal effect; % is scaled to controls: 0 for no effect and ±100 for the full control effect
#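 Growth was read as firefly luciferase luminescence after a 48 h, 37 C, 5% CO2 exposure of compounds to reporter-bearing P. falciparum cultures (0.1% parasitemia, 2% hematocrit final) in Albumax-supplemented RPMI 1640.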
# CHX counter = affects cycloheximide protein synthesis inhibition readout, counter-screen; AID 2314; max response, %; cell reporter, cycloheximide protein synthesis inhibition counterscreen; hit rate 12% among 300,000; in the data active = max response mostly above about 13%, no sharp cut-off; inactive = mostly below about 14%; also: read at 38.3 µM for the half of the compounds with a filed dose; 0% is about no effect
# HCMV antiviral = blocks human cytomegalovirus replication | hit rate 4.5% among 410,000 | activity change, negative = inhibition, % at 57.5 µM | HFF cells, HCMV-luciferase reporter, 72 h; active compounds read low; in the data active = activity change below about -60%; inconclusive = no clear call, values can overlap the other calls; inactive = above about -39%; also: % is scaled to controls: 0 for no effect and ±100 for the full control effect
#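 Steps: HFFs plated, 16 h 37C; compounds added; HCMV-luciferase added to MOI 1 PFU/cell; 72 h 37C; OneGlo reagent, 5 min room temperature; luminescence read, normalized to controls.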
# Shiga toxin inh = blocks Shiga toxin action in Vero cells | Vero cells, Shiga toxin protein synthesis inhibition reporter | inhibition, % at 38.7 µM | hit rate 9.2% among 290,000 | AID 2315; in the data active = inhibition mostly above about 28%, no sharp cut-off; inactive = mostly below about 43%; also: 0% is about no effect
# Pf growth 96h = P. falciparum growth inhibition at 96 hour, primary screen for plastid delayed-death inhibitors | Potency, µM (top dose mostly 28.7 µM), without a hit: top-dose activity change, negative = inhibition, actives largely listed as inhibitors | P. falciparum luciferase reporter growth, 96 h | hit rate 6.9% among 320,000 | AID 504834; also: potency is read from the fitted curve at half-maximal effect; % is scaled to controls: 0 for no effect and ±100 for the full control effect
#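 Infected RBCs, 2% Hct / 0.05% parasitemia final; luciferase-reporter P. falciparum; cpd 96 h, 37 C, 5% CO2; luciferase detection reagent; luminescence.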
# * hit, by the source's call; u = inconclusive; x = no result shown; + = active, no number; ! = not active in a repeat. Shown are actives, neighbours in structure and some others; about 20% of the full set was active somewhere. Unless noted, calls follow the shape of the dose curve; as a rule, active = well fitted inhibition curve with a large enough effect; inconclusive = small, poorly fitted or top-dose-only effect, or another doubt; inactive = no such curve, though single readings can be large or run the other way.
SMILES,Pf growth 48h,CHX counter,HCMV antiviral,Shiga toxin inh,Pf growth 96h
COc1cccc(OCc2nc3ccccc3[nH]2)c1,x,36*,-24,93*,u
CC(OC(=O)c1ccc2c(c1)NC(=O)CS2)C(=O)c1ccc(F)cc1 (centres undefined),x,x,61,x,x
O=C(N/N=C/c1ccc2c(c1)OCO2)c1ccc(Cl)cc1Cl,-1%,15*,20,18,29%
C/C(=N\Nc1ccccn1)c1ccc(OC(F)F)cc1,5%,18,34,38*,57%
C#CCOCCOCCOCCNc1nc(N2CCN(C(=O)Cn3cc(CCCN=C(N)N)nn3)CC2)nc(N2CCN(C(=O)Cn3cc(CCCN=C(N)N)nn3)CC2)n1,u,-2,x,-15,0.033µM*
CNS(=O)(=O)c1cccc(C(=O)OCC(=O)N(Cc2ccccc2)C(C)(C)C)c1,-4%,-2,-1,-4,-11%
CCN(CC)C(=O)CSc1nnc(COc2ccccc2)n1N,31%,-3,-33,15,u
CC[C@H](C)Cc1cn([C@@H](CCCN=C(N)N)C(=O)NCCCCCCCCCCC(=O)N2CCNCC2)nn1,4.7µM*,x,5,x,u
CCOC(=O)C1=C(COC(=O)C(CC)Oc2ccccc2)NC(=O)NC1C (centres undefined),9%,x,3,x,50%
CCOC(=O)c1sc(Nc2ccccc2)nc1C,x,52*,43,56*,172%
O=C(N/N=C/c1ccc(Cl)cc1)c1ccc2c(c1)OCO2,85%,51*,31,90*,-3%
Cc1ccc(-n2nc3c(N4CCC(C(=O)N5CCN(C)CC5)CC4)nnc(C)c3c2C)cc1,u,-9,u,-10,u
COc1ccc(COc2cc(-c3cccc(OC)c3)nc3ccc(N)cc23)cc1,15µM*,37*!,-90*,61*!,5.9µM*
COc1ccc(OC(C)C(=O)NCc2nc(-c3cccc(C)c3)no2)cc1 (centres undefined),x,x,-11,x,x
O=C(CN1CCCCC1)Nc1ccccc1,x,-1,30,-23,58%
Cc1nc2c(c(=O)n1Cc1ccccc1Cl)c1nc3ccccc3nc1n2Cc1ccco1,u,10,x,21,u
COc1cc(/C=N/OCC(=O)NC2CCCCC2)ccc1OCc1ccccc1,16%,55*,2,152*,u
COc1cccc(C(=O)NCc2ccc3c(c2)OCO3)c1OC,-6%,8,83,24,u
O=C(CN1CCCCC1)Nc1nc(-c2ccc(Cl)cc2)cs1,-7%,-4,u,-7,1%
O=C(OC1C[C@H]2CC[C@@H](C1)[N+]21CCCC1)C(O)(c1ccccc1)c1ccccc1 (some centres undefined),6.7µM*,x,x,x,9%
CN(c1ccccc1)c1nc2ccsc2c(=O)s1,60%,56*,-35,97*,u
COc1ccc([N+](=O)[O-])cc1NCC(=O)Nc1cccc(S(=O)(=O)N2CCCC2)c1,5.2µM*,x,-29,x,u
Cc1ccc(-n2ncc(C(=O)NCCN3CCc4ccccc4C3)c2C2CCN(C(=O)OC(C)(C)C)CC2)cc1,x,x,+,x,x
Cc1ccc(/C(O)=C2/C(=O)C(=O)N(Cc3cccnc3)C2c2ccccn2)cc1 (centres undefined),0%,10,61,17,x
O=C1COc2ccc(OCc3ccc(F)cc3)cc21,118%,51*,72,101*,31%
SMILES,Pf growth 48h,CHX counter,HCMV antiviral,Shiga toxin inh,Pf growth 96h
Cc1ccc2c(c1)-c1ncc(C(=O)c3cc(Br)ccc3O)cc1CO2,1.7µM*,-4,-90*!,1,u
Cc1ccc(-c2c[n+]3c(n2-c2ccccc2)CCC3)cc1,1.5µM*,1,-96*,-9,0.15µM*
Cc1ccc(NS(=O)(=O)c2cc(OCC(N)=O)c(C)cc2Cl)cc1C,12µM*,-3,-6,-12,u
Cc1cc(=O)n(Cc2ccc(Br)cc2F)c2c1c(C)nn2-c1ccccc1,x,x,0,x,x
CCCN1CCc2c(sc(NC(=S)NC(=O)c3ccccc3)c2C#N)C1,u,38*,18,43*,0%
Cc1ccc(C)c(CN2C(=O)c3ccccc3Sc3ccc(C(=O)NCc4ccc5c(c4)OCO5)cc32)c1,x,-7,-19,-7,x
CCc1cccc(C)c1NC(=O)Cn1ccn(Cc2ccc(Cl)cc2)c(=O)c1=O,x,x,-24,x,x
COc1ccc(CCNCC2C(Oc3ccc(Cl)cc3)C(=O)N2c2ccccc2C)cc1OC (centres undefined),u,-2,u,-25,u
O=C(O)COc1cnc2ccccc2n1,22%,7,-6,-4,0%
OCC[C@@H]1C[C@@H](O)[C@H](O)[C@@]2(CCc3ccccc3CO2)O1,32%,-2,-10,-6,u
Cc1cccc(CSc2[nH]c(=O)ncc2C)c1,50%,10,1,10,31%
COc1cc(C(=S)N2CCCC2)cc(Cl)c1OCC(=O)Nc1ccc(C)cc1C,-29%,5,-9,26,57%
Cc1ccc(S(=O)(=O)N2CCC(N3CCN(C)CC3)CC2)cc1Cl,-8%,-9,3,-7,60%
CC(=O)Oc1ccc2c(=O)c(-c3ccccc3)coc2c1,264%,38*,74,80*,189%
Cc1ccc(C(=O)N2CCN(S(=O)(=O)N3CCCCCC3)CC2)cc1,7%,-4,-9,-8,-4%
COc1cc(OC)cc(-c2cc3c(Nc4ccc(OC)nc4)nccc3n2C)c1,x,x,-31,x,x
CCOC(=O)c1ccc(N2C(=O)C3CC=CCC3C2=O)cc1 (centres undefined),18%,19*,-9,21,25%
CC(C)(C)c1csc(N/N=C/c2cccnc2)n1,13µM*,37*,36,127*,u
CC(C)(C)C(=O)O/N=C(\N)c1ccc(-c2csnn2)cc1,309%,45*,64,78*,276%
FC(F)(F)c1ccnc(N2CCN(Cc3cnc(-c4ccccc4)[nH]3)CC2)c1,-11%,63*,-7,61*,-1%
COc1cccc(N=c2oc3ccccc3cc2-c2nc3ccccc3[nH]2)c1,u,38*,257,63*,u
Cc1nc2oc3ccccc3c(=O)c2cc1C(=O)O,40%,1,-9,17,32%
CCOc1ccc(S(=O)(=O)N2CCCC(C(=O)N3CCN(c4ccccc4)CC3)C2)cc1 (centres undefined),0%,-2,-39,-16,2%
CCNC(=S)Nc1ccc(C)c(S(=O)(=O)Nc2ccccc2OC)c1,-5%,-1,15,-5,5%
Cc1cc(=O)oc2cc(NC(=O)c3cc([N+](=O)[O-])ccc3N3CCOCC3)ccc12,0%,5,u,2,u
Cc1ccc(OCC(=O)Nc2ccc(S(=O)(=O)N3CCOCC3)cc2)c(Br)c1,10µM*,1,4,-5,u
